Measurements reported in PubChem BioAssay (NCI).
About 83,000 compounds went through this panel and 20% of them were active in at least one assay; those are over-represented in the sample as a whole.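 Activity criterion: percent growth below 10, measured after cells in 96-well plates were exposed to a single compound concentration for 48 hours.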 Calls of active or inactive are those of the source.

Tests used:
Experiment in all cases: NCI-60 one-dose screen, 48 h (100 = growth as untreated, 0 = no growth, -100 = all killed)
Conditions in all cases: 10 µM
NCI-H23 lung = system: NCI-H23 lung
NCI-H226 lung = system: NCI-H226 lung
HOP-62 NSCLC = system: HOP-62 NSCLC
NCI-H460 lung = system: NCI-H460 lung
HOP-92 NSCLC = system: HOP-92 NSCLC
NCI-H522 lung = system: NCI-H522 lung
A549/ATCC NSCLC = system: A549/ATCC NSCLC
786-0 renal = system: 786-0 renal
COLO 205 colon = system: COLO 205 colon

Measured: growth

COc1cc(-c2nn(-c3cccc(NC(=O)NCCNS(=O)(=O)c4ccc(Cl)cc4)c3)cc2-c2ccncc2)ccc1Cl
inactive: NCI-H23 lung 12.4% | NCI-H226 lung 27.3% | HOP-62 NSCLC 32.9% | A549/ATCC NSCLC 13.3%
active: NCI-H460 lung 1.86% | HOP-92 NSCLC -3.88% | NCI-H522 lung 7.66% | 786-0 renal 6.74% | COLO 205 colon -64.2%

CCN(CC)CCCC(C)N=C(C1=C(C(=NC(C)CCCN(CC)CC)c2cccc(OC)c2)C(=O)NC1=O)c1cccc(OC)c1 (stereo not given)
active: NCI-H23 lung -18.4% | NCI-H226 lung -43.4% | HOP-62 NSCLC -57.5% | NCI-H460 lung -47.1% | HOP-92 NSCLC -66.1% | NCI-H522 lung -64.5% | A549/ATCC NSCLC -81.7% | 786-0 renal -8.78% | COLO 205 colon -89.9%

O=C1CSC(=S)N1/N=C/c1ccc(Cl)s1
inactive: NCI-H23 lung 90.3% | NCI-H226 lung 106% | HOP-62 NSCLC 95.4% | NCI-H460 lung 107% | HOP-92 NSCLC 110% | NCI-H522 lung 96.2% | A549/ATCC NSCLC 103% | 786-0 renal 102% | COLO 205 colon 107%

COc1cc(NC(=O)Nc2cnc(Nc3ccc(N4CCOCC4)cc3)nc2Oc2cccc(OC)c2)cc(OC)c1
active: NCI-H226 lung 7.06% | HOP-92 NSCLC 4.67% | 786-0 renal -25.6%
inactive: NCI-H23 lung 61.3% | HOP-62 NSCLC 32.1% | NCI-H460 lung 23.9% | NCI-H522 lung 27.5% | A549/ATCC NSCLC 23.4% | COLO 205 colon 46.2%

O=C1c2ccccc2C(=O)N1CCCCNc1ccccc1
inactive: NCI-H23 lung 104% | NCI-H226 lung 91.7% | HOP-62 NSCLC 122% | NCI-H460 lung 89.3% | HOP-92 NSCLC 106% | NCI-H522 lung 101% | A549/ATCC NSCLC 78.2% | 786-0 renal 63.7% | COLO 205 colon 114%

CCCc1cn(CC(=O)Nc2nc3ccccc3s2)nn1
inactive: NCI-H23 lung 110% | NCI-H226 lung 106% | HOP-62 NSCLC 102% | NCI-H460 lung 103% | HOP-92 NSCLC 109% | NCI-H522 lung 93.8% | A549/ATCC NSCLC 98.4% | 786-0 renal 108% | COLO 205 colon 109%

CC(=O)N[C@H](C(=O)N[C@@H](CCCNC(=N)N)C(=O)N[C@@H](CCCCN)C(=O)N[C@@H](CCCNC(=N)N)C(=O)N[C@]1(C)CCCCCC/C=C\CCC[C@@](C)(C(=O)N[C@@H](CCCNC(=N)N)C(=O)N[C@@H](CCC(=O)O)C(=O)N[C@@H](CC(C)C)C(=O)N[C@H](C(=O)N[C@@H](CCC(=O)O)C(N)=O)C(C)C)NC(=O)[C@H](CCC(N)=O)NC(=O)[C@H](CC(C)C)NC(=O)[C@H](CC(C)C)NC(=O)[C@H](CCCNC(=N)N)NC(=O)[C@H](CCCNC(=N)N)NC(=O)[C@H](CC(C)C)NC1=O)C(C)C
active: NCI-H23 lung 1.83% | NCI-H226 lung 9.55% | HOP-62 NSCLC -31.5% | NCI-H460 lung -9.29% | HOP-92 NSCLC -63.6% | 786-0 renal -51.4% | COLO 205 colon -29.5%
inactive: NCI-H522 lung 28.7% | A549/ATCC NSCLC 12.4%

CCn1c(SCc2ccc(C)cc2)nnc1-c1nn(-c2ccc(Cl)cc2Cl)c(-c2ccc(Cl)cc2)c1C
active: NCI-H23 lung 3.53% | HOP-62 NSCLC 9.33% | NCI-H460 lung 8.69% | HOP-92 NSCLC -17.2% | NCI-H522 lung -17.4% | A549/ATCC NSCLC 9.87% | COLO 205 colon -34.3%
inactive: NCI-H226 lung 11.6% | 786-0 renal 12.2%

O=C(Cn1cc(CO)nn1)Nc1nc2ccccc2s1
inactive: NCI-H23 lung 101% | NCI-H226 lung 103% | HOP-62 NSCLC 101% | NCI-H460 lung 106% | HOP-92 NSCLC 106% | NCI-H522 lung 93.7% | A549/ATCC NSCLC 97.2% | 786-0 renal 103% | COLO 205 colon 111%

C=CCn1c(SCC(=O)Nc2ccc(C(=O)/C=C/c3cc(OC)c(OC)c(OC)c3)cc2)nnc1-c1cc(-c2ccc(Cl)cc2)nc2ccccc12
inactive: NCI-H23 lung 88.7% | NCI-H226 lung 89.1% | HOP-62 NSCLC 97.5% | NCI-H460 lung 93.1% | HOP-92 NSCLC 83% | NCI-H522 lung 83.1% | A549/ATCC NSCLC 96.7% | 786-0 renal 74.2% | COLO 205 colon 115%

O=C1OC(C(Cl)(Cl)Cl)OC1C(Cl)(Cl)Cl (stereo not given)
inactive: NCI-H23 lung 102% | NCI-H226 lung 110% | HOP-62 NSCLC 121% | NCI-H460 lung 108% | HOP-92 NSCLC 105% | NCI-H522 lung 96.4% | A549/ATCC NSCLC 95.6% | 786-0 renal 114% | COLO 205 colon 107%

Nc1cc(Br)c(-c2nn3c(CCC(=O)c4nc5ccccc5[nH]4)nnc3s2)c(Br)c1
inactive: NCI-H23 lung 87.3% | NCI-H226 lung 83.6% | HOP-62 NSCLC 103% | NCI-H460 lung 102% | HOP-92 NSCLC 72.8% | NCI-H522 lung 97.4% | A549/ATCC NSCLC 101% | 786-0 renal 99.8% | COLO 205 colon 107%

COc1cc(/C=C/c2cc(/C=C/c3ccc(O)c(OC)c3)n(C(=O)Nc3ccc(C)cc3)n2)ccc1O
active: NCI-H23 lung -10.4% | NCI-H226 lung -0.891% | HOP-92 NSCLC -15.4% | NCI-H522 lung -19.3% | A549/ATCC NSCLC 4.71% | 786-0 renal -1.18% | COLO 205 colon -25.8%
inactive: HOP-62 NSCLC 11.6% | NCI-H460 lung 10.1%

OCC1OC2C(NC(=S)N2c2ccccc2)C(O)C1O (stereo not given)
inactive: NCI-H23 lung 102% | NCI-H226 lung 95.5% | HOP-62 NSCLC 101% | NCI-H460 lung 105% | HOP-92 NSCLC 90.5% | NCI-H522 lung 104% | A549/ATCC NSCLC 93.9% | 786-0 renal 110% | COLO 205 colon 105%

COc1cc2c(cc1NC(=O)C(Cl)Cl)-c1ccc(NC(=O)C(Cl)Cl)cc1C2
inactive: NCI-H23 lung 48.6% | NCI-H226 lung 19.3% | HOP-92 NSCLC 40.2% | NCI-H522 lung 82.5% | 786-0 renal 48.4%
active: HOP-62 NSCLC -58.3% | NCI-H460 lung -51.6% | A549/ATCC NSCLC -4.92% | COLO 205 colon -86.5%

Cc1ccc(/C=C/C(=O)C(=O)/C=C/c2ccc(C)cc2)cc1
inactive: NCI-H23 lung 95.4% | NCI-H226 lung 107% | HOP-62 NSCLC 109% | NCI-H460 lung 104% | HOP-92 NSCLC 108% | NCI-H522 lung 81.7% | A549/ATCC NSCLC 86.2% | 786-0 renal 96.9% | COLO 205 colon 110%

COc1cc(-c2nn(-c3cccc(NC(=O)CN4CCOCC4)c3)cc2-c2cccnc2)ccc1Cl
inactive: NCI-H23 lung 90.9% | NCI-H226 lung 82.2% | HOP-62 NSCLC 98.9% | NCI-H460 lung 84% | HOP-92 NSCLC 50.4% | NCI-H522 lung 49.1% | A549/ATCC NSCLC 83.8% | 786-0 renal 94.6% | COLO 205 colon 88.3%

O=[N+]([O-])c1cccc(/C=N/NC(=S)NC23CC4CC(CC(C4)C2)C3)c1
inactive: NCI-H23 lung 86.6% | NCI-H226 lung 48.4% | HOP-62 NSCLC 24.3% | NCI-H460 lung 56.4% | HOP-92 NSCLC 64% | NCI-H522 lung 88.8% | A549/ATCC NSCLC 56.5% | 786-0 renal 79.8% | COLO 205 colon 102%

COc1ccc(/C=C2\CCCC3=C2NC(N)=NC3c2ccc(OC)c(OC)c2)cc1OC (stereo not given)
inactive: NCI-H23 lung 49.3% | NCI-H226 lung 34.1% | HOP-62 NSCLC 57% | NCI-H460 lung 64.6% | HOP-92 NSCLC 75% | NCI-H522 lung 16.7% | A549/ATCC NSCLC 58.8% | 786-0 renal 94.3% | COLO 205 colon 46%

CCOC(=O)Cn1c(=O)c2sc3ncccc3c2n2nnc(-c3ccccc3)c12
inactive: NCI-H23 lung 100% | NCI-H226 lung 103% | HOP-62 NSCLC 95.4% | NCI-H460 lung 125% | HOP-92 NSCLC 71% | NCI-H522 lung 92.2% | A549/ATCC NSCLC 107% | 786-0 renal 99.9% | COLO 205 colon 104%

CCOC(=O)c1cc(C(=O)c2cc(OC)c(OC)c(OC)c2)n2ncc3ccccc3c12
inactive: NCI-H23 lung 82.5% | NCI-H226 lung 95.1% | HOP-62 NSCLC 89.5% | NCI-H460 lung 51.3% | HOP-92 NSCLC 81.6% | NCI-H522 lung 39.6% | A549/ATCC NSCLC 54.8% | 786-0 renal 94.5% | COLO 205 colon 60.4%

COc1ccc(C(c2ccc(OCCN(C)C)cc2)c2cc3ccccc3c3ccccc23)cc1 (stereo not given)
inactive: NCI-H23 lung 78.4% | NCI-H226 lung 87.5% | HOP-62 NSCLC 92.5% | HOP-92 NSCLC 63.6% | NCI-H522 lung 75% | A549/ATCC NSCLC 55% | 786-0 renal 50.6%
active: NCI-H460 lung -28.6% | COLO 205 colon -50.6%

CC1OC2CC(=O)OC2C2=C1C(=O)c1c(O)c3c(c(O)c1C2=O)C1CC(O)C3(O)C(C)O1 (stereo not given)
active: NCI-H23 lung -34.2% | NCI-H226 lung -69% | HOP-62 NSCLC -49.5% | NCI-H460 lung 2.35% | HOP-92 NSCLC -13% | NCI-H522 lung -66.4% | A549/ATCC NSCLC 2.66% | 786-0 renal -12.3% | COLO 205 colon -73.5%

CCN(CC)CCNc1ccc(C)c2sc3cc(Cl)ccc3c(=O)c12
active: NCI-H460 lung 1.44% | COLO 205 colon -67.3%
inactive: NCI-H23 lung 55% | NCI-H226 lung 75.2% | HOP-62 NSCLC 66.9% | HOP-92 NSCLC 22% | NCI-H522 lung 42.7% | A549/ATCC NSCLC 31.1% | 786-0 renal 43.3%

C/C=C/CSC(C)(C)C(=O)NC
inactive: NCI-H23 lung 102% | NCI-H226 lung 100% | HOP-62 NSCLC 89.7% | NCI-H460 lung 104% | HOP-92 NSCLC 104% | NCI-H522 lung 86% | A549/ATCC NSCLC 88.7% | 786-0 renal 108% | COLO 205 colon 119%
